Rab9 promoter act = activates the Rab9 promoter | hit rate 2.8% among 320,000 | Huh7 Rab9 promoter-luciferase reporter, luminescence, 24 h | Potency, µM (doses to about 9.22 µM), for the others: at the top dose activation, negative = inhibition, most hits filed as activators; also: % of control where 0% means no effect; nearly all actives have a fitted effect of over 60% in size
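Using Huh7 cells stably transfected with Rab9 promoter–luciferase, compounds were incubated 24 h at 37 °C, 5% CO2; luciferase luminescence was read 10 min after reagent addition.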
ELG1 genotoxic = genotoxicity induction in ELG1-luciferase HEK293T cells | HEK293T ELG1-luciferase reporter, luminescence, 16 h | Potency, µM (top dose mostly 46 µM), for the others: top-dose activity change, positive = activation, usual class: activators | hit rate 1.3% among 330,000; also: % of control where 0% means no effect; nearly all actives have a fitted effect of over 60% in size
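16 hr compound incubation (37 °C, 5% CO2) of HEK293T cells carrying luciferase-tagged ELG1; luciferase then measured by ONE-Glo luminescence after 30 min at RT.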
SMN2 splice up = enhancers of SMN2 splice variant expression; HEK293 SMN2-luciferase splicing reporter, luminescence, 30-36 h; Potency, µM (titrated, usually from 46.1 µM), without a hit: at the highest dose activity change, positive = activation, hits mostly activators; hit rate 2.8% among 210,000; also: % of control where 0% means no effect; nearly all actives have a fitted effect of over 55% in size
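HEK293 cells carry an SMN2 minigene-luciferase reporter in which exon 7 inclusion puts luciferase in frame. Cells were seeded at 2000 cells/well, attached for 10-12 hours, then exposed to compounds for 30-36 hours at 37C before ONE-Glo luminescence.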
NPC1 prom act = NPC1 promoter activation; Huh7 NPC1 promoter luciferase reporter, 24 h; Potency, µM (highest dose often 9.22 µM), inactives show at the highest dose activation, actives largely listed as activators; hit rate 2.4% among 320,000; also: % of control where 0% means no effect; nearly all actives have a fitted effect of over 60% in size
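Huh7 cells stably carrying NPC1 promoter–luciferase, plated in Opti-MEM with 10% FBS for 2 h, were exposed to compound in DMSO for 24 h at 37 °C; luciferase reagent was added for 10 min and luminescence read.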
ELG1 DNA repair = inhibitors of ELG1-dependent DNA repair in HEK293T cells. hit rate 2.3% among 330,000. Potency, µM (highest dose often 46.1 µM), for the others: at the highest dose activity change, negative = inhibition, usual class: inhibitors. HEK293T ELG1-luciferase reporter, luminescence, 16 h; DNA damage induced by 5-fluorouridine; also: % is scaled to controls: 0 for no effect and ±100 for the full control effect; nearly all actives have a fitted effect of over 55% in size
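Reporter activity after DNA damage by 5-fluorouridine is monitored. Compound-treated cells incubate 16 hr at 37 °C, then ONE-Glo is added for 30 min before luminescence reading.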
FLuc counter = firefly luciferase modulation, counter-screen for miR-21 project; P08659; purified FLuc, Km substrates, luminescence inhibition; Potency, µM (highest dose often 57.5 µM), for inactives: at the highest dose activity change, negative = inhibition, hits mostly inhibitors; hit rate 6.9% among 360,000; AID 588342;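 also: plate controls were vehicle for no effect and reference inhibitor for full effect; nearly all actives have a fitted effect of over 55% in size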
Target sequence (P08659 whole entry, looked up): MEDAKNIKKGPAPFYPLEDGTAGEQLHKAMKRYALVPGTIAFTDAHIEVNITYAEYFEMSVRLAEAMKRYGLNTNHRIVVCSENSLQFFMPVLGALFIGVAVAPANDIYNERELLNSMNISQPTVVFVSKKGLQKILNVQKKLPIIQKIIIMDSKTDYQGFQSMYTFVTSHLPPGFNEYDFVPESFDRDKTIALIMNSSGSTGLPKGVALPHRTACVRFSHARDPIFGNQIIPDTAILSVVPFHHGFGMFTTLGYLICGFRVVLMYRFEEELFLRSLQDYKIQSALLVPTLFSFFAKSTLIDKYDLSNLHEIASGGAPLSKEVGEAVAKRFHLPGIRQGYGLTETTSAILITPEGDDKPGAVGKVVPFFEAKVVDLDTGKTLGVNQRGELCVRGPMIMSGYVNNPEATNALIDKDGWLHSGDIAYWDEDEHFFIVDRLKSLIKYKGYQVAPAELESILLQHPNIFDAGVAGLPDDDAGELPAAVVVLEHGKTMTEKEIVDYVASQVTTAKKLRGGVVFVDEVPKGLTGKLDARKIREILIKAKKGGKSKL
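Purified P. pyralis luciferase (10nM final) with 10uM D-luciferin and 10uM ATP (Km levels) in 50mM Tris acetate pH 7.5, 10mM Mg acetate, 0.01% Tween-20, 0.05% BSA; qHTS 6-point titration, ~60 µM downward; luminescence read.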
An asterisk follows results filed as active; ? = inconclusive; . = no result shown; [ ] = remark or other dose. Rows were chosen to be rich in hits. Some 9.3% of all compounds tested hit in one or more screens of this group. Calls follow the shape of the dose curve; as a rule, active = well fitted curve in the direction sought with a large enough effect; inconclusive = small, poorly fitted or top-dose-only effect, or another doubt; inactive = no such curve, though single readings can be large; an effect the other way counts as inactive or inconclusive. Potency is read from the fitted curve at half-maximal effect.

SMILES | Rab9 promoter act | ELG1 genotoxic | SMN2 splice up | NPC1 prom act | ELG1 DNA repair | FLuc counter
COC(=O)c1c(-c2cccs2)csc1NC(=O)COc1ccc(C)cc1 | . | . | . | . | . | -18%
O=C(N/N=C/c1cc2c(cc1Br)OCO2)c1cc2ccccc2o1 | 22% | 6% | . | 22% | ? | 9.5µM*
CCC1CCCCN1C(=O)COc1ccc(F)cc1 (configuration not stated) | -11% | 0% | . | -2% | 3% | 0%
Cc1cc(C(=O)CSc2nncs2)c(C)n1Cc1ccco1 | 0.71µM* | ? | 3% | 0.63µM* | ? | 4.8µM*
Cn1nnnc1SCC(=O)NCc1ccc2c(c1)OCO2 | -1% | 1% | -3% | 1% | 21% | -4%
O=C(Nn1c(O)c(C=C2N=c3ccccc3=N2)sc1=S)c1ccccc1Cl | -1% | -1% | -3% | -1% | ? | 15µM*
NNC(=O)c1oc2nc(-c3ccccc3)cc(-c3ccccc3)c2c1N | -9% | -2% | . | 2% | 16µM* | 0%
CC(=O)c1cccc(NC(=O)CCc2nnc3ccc(N4CCOCC4)nn23)c1 | 4% | 0% | . | -1% | 7% | -1%
CCOC(=O)Nc1cccc(C(=O)O)c1 | ? | 7% | 13µM* | ? | ? | -19%
O=C(Nc1nnc(-c2ccc3c(c2)OCCO3)o1)C1CCCCC1 | 2.5µM* | ? | ? | 3.5µM* | ? | ?
CNC(=O)COc1ccc(C=O)cc1OC | -8% | 3% | -35% | -1% | 21% | 0%
Cc1ccc(C(=O)NNC(=O)CCn2nnc3ccccc32)cc1 | 0% | 1% | . | -1% | 14% | 3%
CCN(c1ccc(OC)cc1)S(=O)(=O)c1nnc(NC(=O)c2ccco2)s1 | -1% | 1% | . | -9% | 8% | 2%
Cc1ccc(CNc2nc(-c3cccnc3)nc3ccccc23)cc1 | 0% | 0% | . | 1% | ? | -7%
CC(C)C(=O)Nc1ccc2nn(-c3ccc(F)cc3)nc2c1 | 0.089µM* | ? | . | 0.11µM* | ? | 0.85µM*
Cc1c(N=C2C=CC(=O)c3ccccc32)c(=O)n(-c2ccccc2)n1C | -12% | -4% | -18% | -19% | 21µM* | ?
COc1ccc(NC(=O)c2sc3nc4c(cc3c2N)CCCCCC4)c(OC)c1 | . | . | -3% | . | . | 2%
Cc1cc(C)n(CCNC(=O)C2CCC(=O)N(CCc3cccc(F)c3)C2)n1 (configuration not stated) | 14% | 3% | . | 1% | -4% | 1%
COCCCNCCOCCOc1c(OC)cccc1OC | 5% | -4% | -7% | -2% | 15% | 0%
O=C1NC(c2ccccc2)=CC(c2ccccc2O)N1 (configuration not stated) | 0% | -15% | . | -5% | 6% | 3%
C/C(=N\NC(=O)c1cc(C)[nH]n1)c1cccs1 | 0.32µM* | ? | 11µM* | 1.1µM* | ? | 12µM*
COc1cccc(/C=N/Nc2ccccc2C(=O)O)c1O | 0.4µM* | 4.1µM* | . | 0.56µM* | ? | 1.3µM*
Cc1nc(C)c(-c2ccc(SCC(=O)Nc3ccc(F)cc3F)nn2)s1 | -2% | -7% | . | -2% | 18µM* | ?
CCCn1c(NC(=O)c2ccco2)nc2ccccc21 | -3% | -9% | 1% | -4% | -17% | -6%[2.3 µM]
COc1cc(OC)cc(C(=O)NC2=NCCS2)c1 | 26% | ? | 8% | 3% | ? | 11µM*
SMILES | Rab9 promoter act | ELG1 genotoxic | SMN2 splice up | NPC1 prom act | ELG1 DNA repair | FLuc counter
c1ccc(-c2ccc3c(c2)NCCN3)cc1 | -1%[1.84 µM] | 11% | . | ? | 24% | 13µM*
Cc1ccc(C(=O)NC(C)CCc2ccccc2)cc1S(=O)(=O)N1CCOCC1 (configuration not stated) | . | 0% | . | . | 18µM* | .
CC1CCN(c2ccc(NC(=O)Cn3c(=O)oc4ccccc43)cc2)CC1 | 0% | 3% | . | 0% | 6% | 2%
O=C(O)CCC(=O)NNC(=O)c1ccc([N+](=O)[O-])cc1 | -4% | 0% | . | 0% | -3% | -2%
COc1ccc(-c2nc(SCC(=O)NCc3ccco3)c(-c3ccccc3)[nH]2)cc1OC | -3% | -12% | -7% | -2% | 9.2µM* | ?
CCN(CC)c1ccc(C=C2C(=O)OC3(CCCCC3)OC2=O)cc1 | 10% | 0% | -6% | -5% | ? | ?
Cc1ccccc1NC(=O)C1CCN(c2cc(-c3ccccc3)nc3ncnn23)CC1 | -3% | -6% | -69% | -6% | 15µM* | 3%
CCNC(=O)C1CC(=O)N(c2ccc(OCC)cc2)C1 (configuration not stated) | 0% | 4% | 5% | -3% | 5% | 2%
O=C(NCCN1CCOCC1)c1cc(-c2ccc(F)cc2)on1 | 19% | 10% | -22% | 12% | ? | -1%
COc1ccccc1N1CCN(C(=O)c2sc3ncnc(N4CCN(c5ccccn5)CC4)c3c2C)CC1 | -2% | -25% | . | -2% | 18µM* | -1%
C#Cc1ccc([C@H]2C=C(C(=O)NCc3ccccc3)O[C@@H](OCC)[C@@H]2CCCO)cc1 | -2% | -2% | . | 1% | ? | 0%
Cc1ccc(S(=O)(=O)Cc2ccc(C(=O)N3CCN(c4ccc(F)cc4)CC3)o2)cc1 | 1% | -10% | 16% | -8% | 23µM* | 0%
COc1ccc(C(=O)COC(=O)c2cncc(Br)c2)cc1 | -4% | -2% | . | 1% | ? | ?
COCCCN=C1NN=C(c2cc(C)n(-c3ccccc3F)c2C)CS1 | 0.32µM* | -9% | 16% | ? | ? | 2.4µM*
Cc1cc(C)cc(OCC(=O)Nc2nc3c(s2)CC(C(C)(C)C)CC3)c1 (configuration not stated) | . | . | . | . | . | 12µM*
COc1ccc(/C=C/C(=O)c2ccc(O)cc2)cc1COc1ccc(F)cc1 | 2% | -1% | . | -2% | ? | 15µM*
Nc1nc(SCC(=O)Nc2ccccc2-c2ccccc2)n[nH]1 | 1% | 0% | 0% | 1% | -1% | 1%
COc1ccc(C(=O)NNC(=O)Nc2ccc(Cl)cc2)cc1 | 17% | ? | 6% | ? | ? | -14%
COc1ccc2c(=O)c3c(=O)n(Cc4ccco4)c(-c4ccccc4)nc3oc2c1 | 0% | -19% | 4% | 1% | ? | 0%
Cn1c(O)c(N=NC(=O)c2cccc(S(=O)(=O)N3CCCCC3)c2)c2ccccc21 | -1% | -12% | -21% | 0% | 18µM* | -17%

Bioassay records as filed in PubChem.
